Measured values published in PubChem BioAssay (Tox21).
Inconclusive results are not listed. Active and inactive are the calls of the source. Unless noted, the call rests on the fitted dose curve; in most records, active means well fitted curve in the direction sought with a large enough effect in the repeat runs; inconclusive means weak or mixed curves; inactive means no such curve, though single readings can be large; an effect the other way counts as inactive or inconclusive.

Experiments:
[1] = qHTS assay to identify small molecule antagonists of the sonic hedgehog signaling (Shh) pathway (AID 1259369; calls by dose curve; further: nearly all actives have a fitted effect of over 45% in size; further: potency means the concentration at half of the fitted maximal effect)
Outline: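 For antagonist detection, the reporter line received test compounds together with conditioned medium, incubated 24hr at 37 C, 5% CO2, then luminescence was recorded following 30min room-temperature luciferase reagent incubation.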

[2] = qHTS assay to identify small molecule agonists of the androgen receptor (AR) signaling pathway in the presence of an antagonist - cell viability counter screen (AID 1259379);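 further: MDA-kb2 human breast cancer cells carrying an MMTV luciferase reporter; series mostly up to about 92 µM; nearly all actives have a fitted effect of over 25% in size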
Outline: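 Seed MDA-kb2 at 3,000 cells/well; incubate 5 hr, 37C, 0% CO2. Add nilutamide to 3.0uM final, then pin compounds at 15 concentrations. Incubate 16 hr. Add CellTiter-Fluor at 15 hr, read fluorescence after 1 hr.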

[3] = qHTS assay to identify small molecule agonists of the estrogen receptor beta (ER-beta) signaling pathway - cell viability counter screen (AID 1259380); further: nearly all actives have a fitted effect of over 30% in size
Outline: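 CellTiter-Glo read, 30 min RT, same wells as bla assay; cells ER-beta-UAS-bla HEK293T; 16 hr compound, 37C; medium 2% charcoal-stripped FBS.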

[4] = target: Androgen receptor (Homo sapiens) (UniProt P10275); test: qHTS assay to identify small molecule agonists of the androgen receptor (AR) signaling pathway in the presence of an antagonist (AID 1259381; calls by dose curve; further: nearly all actives have a fitted effect of over 15% in size)
Outline: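 Test compounds at 15 concentrations were incubated for 16hr with MDA-kb2 reporter cells in presence of 3.0uM nilutamide (final). Signal: ONE-Glo luciferase luminescence.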

[5] = qHTS assay to identify small molecule antagonists of the estrogen receptor beta (ER-beta) signaling pathway - cell viability counter screen (AID 1259382); further: series mostly up to about 92 µM; nearly all actives have a fitted effect of over 55% in size
Outline: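 In this multiplexed counter screen, cells were seeded at 2,000 per well in medium with 2% charcoal-stripped FBS and incubated 6 hr before compound and 1nM final E2 were added. Sixteen hours later, ATP-based luminescence reported viability.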

[6] = qHTS assay to identify small molecule agonists or antagonists of the thyroid stimulating hormone receptor (TSHR) signaling pathway - wild type cell line counter screen (AID 1259384; calls by dose curve)
Outline: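 Wild-type HEK293 cells were plated 18 h at 37 C/5% CO2, pin-dosed with compound plus Ro20-1724 medium, held 30 min at room temperature, then given cAMP-d2 and anti-cAMP-cryptate; fluorescence was read after 1 h. Fifteen concentrations, triplicate.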

[7] = target: Thyrotropin receptor (Homo sapiens) (UniProt P16473); test: qHTS assay to identify small molecule antagonists of the thyroid stimulating hormone receptor (TSHR) signaling pathway (AID 1259385; calls by dose curve; further: nearly all actives have a fitted effect of over 20% in size)
Outline: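 TSHR-HEK293 cells were plated and held 18 h at 37C/5% CO2, then given compound plus Ro20-1724 and stimulated with TSH at 1.5 ng/mL final. After 30 min at room temperature, cAMP was detected with cAMP-d2/anti-cAMP-cryptate (1 h) by fluorescence.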

[8] = qHTS assay to identify small molecule agonists of the estrogen receptor alpha (ER-alpha) signaling pathway in the presence of an antagonist - cell viability counter screen (AID 1259386);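 further: series mostly up to about 92 µM; cells exposed to compounds for 22 h at 37 °C before the viability read; nearly all actives have a fitted effect of over 30% in size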
Outline: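 Viability counter screen using VM7Luc4E2 (full-length ER-alpha, four ERE-luciferase). The cells were treated with compounds alongside ICI-182,780 10.0nM for 22hr, and live-cell protease fluorescence was quantified with CellTiter-Fluor.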

[9] = target: Progesterone receptor (Homo sapiens) (UniProt P06401); test: qHTS assay to identify small molecule agonists of the progesterone receptor (PR) signaling pathway (AID 1346784; calls by dose curve; further: nearly all actives have a fitted effect of over 30% in size)
Outline: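 Agonist qHTS: compounds pinned onto 3,000 PR-UAS-bla HEK 293T cells per well in charcoal-stripped serum medium, 16hr at 37C, then beta-lactamase activity measured by LiveBLAzer FRET fluorescence after 2 hours at room temperature.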

[10] = target: Progesterone receptor (Homo sapiens) (UniProt P06401); test: qHTS assay to identify small molecule antagonists of the progesterone receptor (PR) signaling pathway (AID 1346795; active means well fitted inhibition curve with a large enough effect in the signal ratio in the repeat runs, not every such curve was filed as active; the % refers to the signal ratio)
Outline: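 Antagonist mode with agonist R5020 at 1 nM final and 16 hr incubation at 37C. Reporter was beta-lactamase driven by UAS in HEK293T (PR-UAS-bla), 2% charcoal-stripped serum; signal from LiveBLAzer FRET substrate, 2 hr at room temperature.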

[11] = qHTS assay to identify small molecule antagonists of the progesterone receptor (PR) signaling pathway - cell viability counter screen (AID 1346798); further: series mostly up to about 92 µM; nearly all actives have a fitted effect of over 50% in size
Outline: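 Cytotoxicity read as CellTiter-Glo luminescence (30 min, room temperature) in the same wells as the beta-lactamase readout. HEK293T PR-UAS-bla cells in charcoal-stripped 2% FBS received compound and R5020, then 16 h at 37C, 5% CO2.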

[12] = qHTS assay to identify small molecule antagonists of the TGF-beta/Smad signaling pathway - cell viability counter screen (AID 1346824); further: nearly all actives have a fitted effect of over 50% in size
Outline: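 SBE-bla HEK 293T cells were plated overnight at 37 C, then given compounds in DMSO plus TGF-beta1 (added as 0.25 ng/mL solution) for 5 hr. After the bla read, CellTiter-Glo was added to the same wells and luminescence read after 30 min at room temperature.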

[13] = qHTS assay to identify small molecule agonists of the TGF-beta/Smad signaling pathway - cell viability counter screen (AID 1346829); further: top concentration of the series differs between compounds; nearly all actives have a fitted effect of over 45% in size
Outline: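 SBE-bla HEK 293T cells plated overnight, compound exposure 5 hr at 37 C. Viability read in the same wells by CellTiter-Glo luminescence after 30 min at room temperature, following the beta-lactamase read.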

[14] = qHTS assay to identify small molecule agonists of the TGF-beta/Smad signaling pathway (AID 1346859; active means well fitted activation curve with a large enough effect in the signal ratio in the repeat runs, not every such curve was filed as active; the % refers to the signal ratio; further: potency means the concentration at half of the fitted maximal effect; on activation: series mostly up to about 77 µM)
Outline: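 Fluorescence (ex 405 nm; em 460 and 530 nm) was read 2 h after LiveBLAzer FRET substrate at RT. The preceding compound treatment of overnight-plated SBE-bla HEK293T cells lasted 5 h at 37 C.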

[15] = target: Estrogen receptor (Homo sapiens) (UniProt P03372); test: qHTS assay to identify small molecule agonists of the estrogen receptor alpha (ER-alpha) signaling pathway in the presence of an antagonist (AID 1259383; calls by dose curve; further: top concentration of the series differs between compounds; nearly all actives have a fitted effect of over 15% in size)
Outline: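 Stably transfected VM7Luc4E2 reporter cells, kept 5 days in charcoal-stripped serum, received ICI-182,780 at 10.0nM final before compound addition. Following 22hr incubation at 37C and 5% CO2, luciferase signal was read by luminescence.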

[16] = qHTS assay to identify small molecule agonists of the progesterone receptor (PR) signaling pathway - cell viability counter screen (AID 1346799; calls by dose curve; further: nearly all actives have a fitted effect of over 45% in size)
Outline: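 Cytotoxicity measured by CellTiter-Glo luminescence (30 min, RT) in the same wells as the PR beta-lactamase agonist read. Those HEK293T cells had 16 h compound treatment at 37 C in 2% charcoal-stripped FBS medium.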

[17] = target: Thyrotropin-releasing hormone receptor (Homo sapiens) (UniProt P34981); test: qHTS assay to identify small molecule antagonists of the thyrotropin-releasing hormone receptor (TRHR) signaling pathway (AID 1346877; active means well fitted inhibition curve with a large enough effect in the repeat runs, not every such curve was filed as active; further: series mostly up to about 51 µM)
Outline: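 Following an 18 h incubation at 37 °C and a 2 h calcium dye load, TRHR-HEK293 cells were exposed to compound (5 min, room temperature) and challenged with TRH, 1 nM final.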

[18] = target: Thyrotropin-releasing hormone receptor (Homo sapiens) (UniProt P34981); test: qHTS assay to identify small molecule agonists of the thyrotropin-releasing hormone receptor (TRHR) signaling pathway (AID 1346891; calls by dose curve; further: series mostly up to about 58 µM)
Outline: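 Agonist-mode intracellular calcium readout: kinetic fluorescence over 3 min at 1 s intervals after compound addition to TRHR-HEK293 cells (18 h seeded, 2 h dye-loaded at 37 C). Fifteen concentrations, triplicates.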

[19] = target: Estrogen receptor beta (Homo sapiens) (UniProt Q92731); test: qHTS assay to identify small molecule antagonists of the estrogen receptor beta (ER-beta) signaling pathway (AID 1259378; active means well fitted inhibition curve with a large enough effect in the signal ratio in the repeat runs, not every such curve was filed as active; the % refers to the signal ratio)
Outline: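 ER-beta-UAS-bla HEK293T (GripTite) cells in 2% charcoal-stripped FBS medium were preincubated 6 hr at 37C, dosed with compound, then stimulated with 1 nM E2 (final) for 16 hr; beta-lactamase reporter read by B/G FRET fluorescence after 2 hr substrate loading.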
On the % scale 0 is the no-effect control and ±100 the full control effect.

Chain of Thyrotropin-releasing hormone receptor (Homo sapiens) (P34981 whole entry, looked up): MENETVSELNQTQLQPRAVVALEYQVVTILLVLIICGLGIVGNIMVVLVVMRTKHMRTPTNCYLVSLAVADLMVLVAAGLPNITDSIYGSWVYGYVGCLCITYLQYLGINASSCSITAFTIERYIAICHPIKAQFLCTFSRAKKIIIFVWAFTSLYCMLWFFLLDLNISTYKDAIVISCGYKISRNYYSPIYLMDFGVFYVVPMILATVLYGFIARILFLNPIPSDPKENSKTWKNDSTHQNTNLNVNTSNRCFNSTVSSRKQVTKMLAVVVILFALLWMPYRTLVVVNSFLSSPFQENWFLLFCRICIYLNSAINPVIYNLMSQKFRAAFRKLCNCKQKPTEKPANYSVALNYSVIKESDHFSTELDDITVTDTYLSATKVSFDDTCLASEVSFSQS
Chain of Progesterone receptor (Homo sapiens) (P06401 whole entry, looked up): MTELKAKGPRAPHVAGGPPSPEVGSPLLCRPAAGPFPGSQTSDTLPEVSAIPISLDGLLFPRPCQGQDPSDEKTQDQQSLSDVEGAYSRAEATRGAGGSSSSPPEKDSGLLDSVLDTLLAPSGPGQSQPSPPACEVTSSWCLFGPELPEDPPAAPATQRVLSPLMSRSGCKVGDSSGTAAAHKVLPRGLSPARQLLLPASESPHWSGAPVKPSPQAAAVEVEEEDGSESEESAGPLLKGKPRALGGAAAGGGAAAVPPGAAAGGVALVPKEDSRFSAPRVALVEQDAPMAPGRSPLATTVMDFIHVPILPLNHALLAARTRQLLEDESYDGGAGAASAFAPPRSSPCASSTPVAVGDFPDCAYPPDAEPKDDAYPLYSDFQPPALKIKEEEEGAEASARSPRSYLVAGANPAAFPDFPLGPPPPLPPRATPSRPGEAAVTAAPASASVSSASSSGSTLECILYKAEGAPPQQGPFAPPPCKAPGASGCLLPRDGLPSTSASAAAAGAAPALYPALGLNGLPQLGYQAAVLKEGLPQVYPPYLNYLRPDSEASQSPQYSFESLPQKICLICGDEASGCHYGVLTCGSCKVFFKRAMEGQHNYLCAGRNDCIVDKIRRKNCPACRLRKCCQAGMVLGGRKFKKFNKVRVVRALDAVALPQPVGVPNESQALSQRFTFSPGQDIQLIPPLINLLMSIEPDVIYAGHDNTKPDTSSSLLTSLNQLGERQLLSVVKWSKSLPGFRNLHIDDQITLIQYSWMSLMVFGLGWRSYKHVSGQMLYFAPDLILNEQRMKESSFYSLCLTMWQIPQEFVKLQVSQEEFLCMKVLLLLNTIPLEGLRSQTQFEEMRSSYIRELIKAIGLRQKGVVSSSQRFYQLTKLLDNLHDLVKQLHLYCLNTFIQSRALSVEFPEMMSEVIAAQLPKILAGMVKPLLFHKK
Chain of Thyrotropin receptor (Homo sapiens) (P16473 whole entry, looked up): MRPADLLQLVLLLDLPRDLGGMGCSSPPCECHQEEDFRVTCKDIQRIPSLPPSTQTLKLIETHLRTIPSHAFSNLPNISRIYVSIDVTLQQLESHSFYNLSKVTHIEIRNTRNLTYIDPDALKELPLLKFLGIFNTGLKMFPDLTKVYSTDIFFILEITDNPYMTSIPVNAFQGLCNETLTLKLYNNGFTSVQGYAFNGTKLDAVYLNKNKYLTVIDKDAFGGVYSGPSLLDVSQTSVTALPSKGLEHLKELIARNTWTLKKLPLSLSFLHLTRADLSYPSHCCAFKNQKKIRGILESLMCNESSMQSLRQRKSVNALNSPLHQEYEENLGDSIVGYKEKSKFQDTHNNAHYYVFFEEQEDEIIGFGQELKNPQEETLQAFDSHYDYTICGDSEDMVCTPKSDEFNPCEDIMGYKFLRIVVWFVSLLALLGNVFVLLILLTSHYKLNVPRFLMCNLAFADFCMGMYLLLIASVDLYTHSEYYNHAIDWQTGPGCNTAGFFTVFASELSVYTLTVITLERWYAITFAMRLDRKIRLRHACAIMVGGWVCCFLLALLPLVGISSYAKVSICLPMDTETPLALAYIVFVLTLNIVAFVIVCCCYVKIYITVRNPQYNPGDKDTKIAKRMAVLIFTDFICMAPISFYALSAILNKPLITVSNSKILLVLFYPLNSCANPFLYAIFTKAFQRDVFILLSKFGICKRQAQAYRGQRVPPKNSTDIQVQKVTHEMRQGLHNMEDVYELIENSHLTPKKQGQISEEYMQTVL
Chain of Estrogen receptor (Homo sapiens) (P03372 whole entry, looked up): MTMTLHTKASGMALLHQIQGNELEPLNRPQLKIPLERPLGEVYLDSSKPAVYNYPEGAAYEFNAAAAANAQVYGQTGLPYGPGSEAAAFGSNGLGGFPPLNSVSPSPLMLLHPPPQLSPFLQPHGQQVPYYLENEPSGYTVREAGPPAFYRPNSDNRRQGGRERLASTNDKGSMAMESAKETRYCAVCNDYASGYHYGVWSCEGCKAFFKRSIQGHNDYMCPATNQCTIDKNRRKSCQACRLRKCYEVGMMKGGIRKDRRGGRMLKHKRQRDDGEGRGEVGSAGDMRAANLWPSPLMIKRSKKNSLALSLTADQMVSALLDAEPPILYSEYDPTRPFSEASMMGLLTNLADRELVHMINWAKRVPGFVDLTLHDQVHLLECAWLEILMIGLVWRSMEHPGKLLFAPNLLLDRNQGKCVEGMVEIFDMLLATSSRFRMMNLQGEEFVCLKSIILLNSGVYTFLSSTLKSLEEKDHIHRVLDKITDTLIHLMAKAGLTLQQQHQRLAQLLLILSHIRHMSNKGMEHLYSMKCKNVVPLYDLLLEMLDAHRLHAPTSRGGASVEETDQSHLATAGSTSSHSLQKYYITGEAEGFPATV
Chain of Estrogen receptor beta (Homo sapiens) (Q92731 whole entry, looked up): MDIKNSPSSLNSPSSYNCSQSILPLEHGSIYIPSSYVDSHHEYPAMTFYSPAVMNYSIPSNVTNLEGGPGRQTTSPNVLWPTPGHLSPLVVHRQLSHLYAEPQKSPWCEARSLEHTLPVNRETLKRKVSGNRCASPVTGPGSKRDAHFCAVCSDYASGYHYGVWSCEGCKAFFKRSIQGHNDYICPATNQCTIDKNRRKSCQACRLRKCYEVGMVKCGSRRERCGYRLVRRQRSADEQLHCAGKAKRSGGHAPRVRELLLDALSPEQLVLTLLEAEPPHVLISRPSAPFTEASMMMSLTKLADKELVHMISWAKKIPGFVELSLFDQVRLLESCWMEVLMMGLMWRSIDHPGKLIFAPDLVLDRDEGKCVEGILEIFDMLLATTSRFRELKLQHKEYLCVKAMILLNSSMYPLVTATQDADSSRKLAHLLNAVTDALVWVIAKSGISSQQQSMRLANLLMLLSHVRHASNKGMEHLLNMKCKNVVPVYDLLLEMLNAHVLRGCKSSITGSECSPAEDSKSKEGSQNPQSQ
Chain of Androgen receptor (Homo sapiens) (P10275 whole entry, looked up): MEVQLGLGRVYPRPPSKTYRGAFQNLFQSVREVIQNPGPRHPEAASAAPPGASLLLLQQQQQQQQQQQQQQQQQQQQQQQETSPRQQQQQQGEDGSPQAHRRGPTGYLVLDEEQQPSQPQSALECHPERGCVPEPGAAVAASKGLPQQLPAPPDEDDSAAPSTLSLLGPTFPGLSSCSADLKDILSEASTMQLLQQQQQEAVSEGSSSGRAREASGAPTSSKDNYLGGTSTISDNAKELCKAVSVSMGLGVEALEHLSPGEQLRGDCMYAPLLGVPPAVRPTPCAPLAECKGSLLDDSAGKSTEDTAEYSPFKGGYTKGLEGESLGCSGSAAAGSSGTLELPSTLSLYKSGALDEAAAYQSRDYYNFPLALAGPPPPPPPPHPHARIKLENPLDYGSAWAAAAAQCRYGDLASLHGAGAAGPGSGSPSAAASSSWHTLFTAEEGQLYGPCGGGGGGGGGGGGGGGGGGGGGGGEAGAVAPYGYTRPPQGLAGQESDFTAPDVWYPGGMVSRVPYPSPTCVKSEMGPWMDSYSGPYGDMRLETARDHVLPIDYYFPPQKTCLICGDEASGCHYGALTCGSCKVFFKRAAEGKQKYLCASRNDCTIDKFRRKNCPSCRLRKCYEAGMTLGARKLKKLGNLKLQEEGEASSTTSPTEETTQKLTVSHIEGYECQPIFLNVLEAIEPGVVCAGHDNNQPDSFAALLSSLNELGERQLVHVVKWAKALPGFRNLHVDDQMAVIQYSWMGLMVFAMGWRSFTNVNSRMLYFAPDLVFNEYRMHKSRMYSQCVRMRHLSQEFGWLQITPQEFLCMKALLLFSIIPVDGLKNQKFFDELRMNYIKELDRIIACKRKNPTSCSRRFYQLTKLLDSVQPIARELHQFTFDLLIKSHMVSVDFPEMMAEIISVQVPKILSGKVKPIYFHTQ

Cc1cccc(Nc2ccccc2)c1
inactive: Potency [1] | Potency [2] | Potency [3] | Potency [4] | Potency [5] | Potency [6] | Potency [7] | Potency [8] | Potency [9] | Potency [10] | Potency [11] | Potency [12] | outcome [13] | Potency [14]

CCCCC(CC)COC(=O)CCCCCCCCC(=O)OCC(CC)CCCC (stereo not drawn)
inactive: Potency [1] | Potency [2] | Potency [3] | Potency [5] | Potency [15] | Potency [6] | Potency [7] | Potency [8] | Potency [9] | Potency [10] | Potency [11] | Potency [16] | Potency [12] | outcome [13] | Potency [14] | outcome [17] | Potency [18]

Brc1c2ccccc2c(Br)c2ccccc12
inactive: activity change, negative = inhibition [1] 2.55% [at 8.39 µM] | activity, negative = inhibition [19] 14.5% [at 8.39 µM] | activity change, negative = cytotoxicity [2] 0.897% [at 8.39 µM] | activity change, negative = cytotoxicity [3] 1.65% [at 8.39 µM] | activity change, negative = cytotoxicity [5] 7.62% [at 8.39 µM] | cAMP activity change [6] 1.89% [at 8.39 µM, hits give high values] | activity change, negative = inhibition [7] -6.18% [at 8.39 µM] | activity change, negative = cytotoxicity [8] 2.81% [at 8.39 µM] | activation [9] 5.54% [at 8.39 µM] | activity change, negative = inhibition [10] 3.87% [at 8.39 µM] | activity change, negative = cytotoxicity [11] 3.37% [at 8.39 µM] | activity change, negative = cytotoxicity [16] 18.6% [at 8.39 µM] | viability change, negative = cytotoxic [12] 16.5% [at 6.97 µM] | activity change, negative = cytotoxicity [13] -9.36% [at 6.97 µM] | activity, negative = inhibition [17] -1.3% [at 4.65 µM] | activation [18] 0.0356% [at 5.23 µM]
active: Potency [14] 2.22 µM

N=c1ccn2c(n1)O[C@H]1[C@H](O)[C@@H](CO)O[C@H]12
inactive: Potency [1] | Potency [2] | Potency [3] | Potency [5] | Potency [15] | Potency [6] | Potency [7] | Potency [8] | Potency [9] | Potency [10] | Potency [11] | Potency [16] | Potency [12] | outcome [13] | Potency [14]

CNC(=O)CN(CCN(CCN(CC(=O)[O-])CC(=O)NC)CC(=O)[O-])CC(=O)[O-].O.[Gd+3]
inactive: Potency [1] | Potency [2] | Potency [3] | Potency [5] | Potency [15] | Potency [8] | Potency [10] | Potency [11] | Potency [16] | Potency [12] | Potency [14] | outcome [17] | Potency [18]

Cc1ccc(C(C)OC(=O)C2(C)CCC(C(=O)O)C2(C)C)cc1 (stereo not drawn)
inactive: Potency [1] | Potency [2] | Potency [3] | Potency [5] | Potency [6] | Potency [7] | Potency [8] | Potency [9] | Potency [10] | Potency [11] | Potency [16] | Potency [12] | Potency [14]

O=C(O)CC(=O)C(=O)O
active: Potency [1] 54.6 µM
inactive: Potency [2] | Potency [3] | Potency [5] | Potency [6] | Potency [7] | Potency [16] | Potency [12] | outcome [13] | Potency [14]

C[C@H]1C[C@H]2[C@@H]3CCC4=CC(=O)C=C[C@]4(C)[C@@]3(Cl)[C@@H](O)C[C@]2(C)[C@@]1(O)C(=O)CO
inactive: Potency [1] | Potency [2] | Potency [5] | Potency [6] | Potency [8] | Potency [11] | Potency [12] | outcome [13] | outcome [17] | Potency [18]

ClCCOCCOCCCl
inactive: Potency [1] | Potency [2] | Potency [3] | Potency [5] | Potency [15] | Potency [6] | Potency [7] | Potency [8] | Potency [11] | Potency [16] | Potency [12] | outcome [13] | Potency [14] | Potency [18]
